Our source for the outcome and AC50 values is PubChem BioAssay (EPA / NIEHS).

Several values for one entry are separate records, joined by “and”; a condition that tells them apart may be missing. Equal values may be shown once. The source holds several records for some structures; these can differ, active in one and inactive in another. Activity calls are given as the source filed them. The calls were made as follows: active = hit-call score of the fitted dose curve at least 0.9, where 1 is the maximum; inactive = score below 0.9.

What is called AC50 is the concentration giving half of the maximal activity seen.

Read-out in one test: TIMP metallopeptidase inhibitor 2 (TIMP2), TIMP2 (gene 7077)
Nature of the test: BSK_KF3CT_TIMP2: BioMAP Diversity Plus: KF3CT Assay for TIMP metallopeptidase inhibitor 2 (TIMP2) Biomarker Activity (AID 2283071). Conditions: primary human keratinocytes with fibroblasts; actives raise or lower the signal. In outline: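 Keratinocyte–fibroblast co-culture, 24 h exposure; TIMP-2 ELISA, DMSO-normalised bidirectional fit. Parallel SRB (0.1%, TCA-fixed, 560 nm) total-protein staining gauges cytotoxicity.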
Regarding `O=c1c2ccccc2oc2ccccc12`, the result was inactive.

As to `COCc1c(C(C)C)nc(C(C)C)c(/C=C/[C@@H](O)C[C@@H](O)CC(=O)O)c1-c1ccc(F)cc1`, the result was inactive.

On to `O=Nc1ccc(O)cc1`, for which the result was inactive.

Turning to `N#[N+]c1ccc2c(S(=O)(=O)[O-])cccc2c1O`, the result was inactive.

Turning to `C#CC1(O)CC[C@H]2[C@@H]3CCC4=CCCC[C@@H]4[C@H]3CC[C@@]21C` (some centres undefined), the AC50 is 20 µM (active).

For the compound `O=C(Cl)c1cc(C(=O)Cl)cc(C(=O)Cl)c1`, the AC50 was 25.2 µM (active).

In the case of `CC(C)C(=O)C(C)C`, the outcome was inactive.

As for `C=CC(=O)OCC(Br)CBr` (centres undefined), the AC50 was 32 µM (active).

On to `CCOC(=O)c1ccccc1C(=C1C=C(Br)C(=O)C(Br)=C1)c1cc(Br)c(O)c(Br)c1`, for which the AC50 is 3.46 µM (active) and 3.44 µM (active).

In the case of `c1ccc2c(c1)ccc1ncccc12`, the result was inactive.

Take `CCCCC(CC)COC(=O)c1ccccc1O` (centres undefined): the outcome was inactive.

Consider `CCCCCCCCCCCCCCCC[N+](C)(C)CC`, for which the AC50 is 2.15 µM (active).

Turning to `COc1ccc2nc(N)sc2c1`, the outcome was inactive.

On to `CC(C)(c1cc(Br)c(OCCO)c(Br)c1)c1cc(Br)c(OCCO)c(Br)c1`, for which the AC50 was 16.2 µM (active).

As to `CCCCC/C=C\C/C=C\CCCCCCCC(=O)OC`, the AC50 is 30 µM (active).

Regarding `Nc1ccc(N)c(Cl)c1`, the outcome was inactive.

Take `CC1OC1C1CCC2(C)OC2C1` (centres undefined): the outcome was inactive.

As to `C=C[Si](OC(C)=O)(OC(C)=O)OC(C)=O`, the result was inactive.

Take `S=C(NC1CCCCC1)NC1CCCCC1`: the outcome was inactive.

Take `C/C=C\C/C=C/CCCCCCCCOC(C)=O`: the AC50 was 20 µM (active).

As for `CCCCC(CC)COCC1CO1` (centres undefined), the result was inactive.

As to `CCO[Si](CCCN=C=O)(OCC)OCC`, the outcome was inactive.

`CO[Si](OC)(OC)c1ccccc1`: the outcome was inactive.

For `CCCCNc1ccc(NCCCC)c2c1C(=O)c1ccccc1C2=O`, the result was inactive.

Turning to `CCO[Si](C)(OCC)OCC`, the result was inactive.

Turning to `O=C1CCCN1CCO`, the outcome was inactive.

Take `CN1C(=O)N(C)C(O)C1O` (centres undefined): the result was inactive.

Take `C=CCOc1c(Br)cc(Br)cc1Br`: the AC50 was 11.4 µM (active).

On to `CCCCCCCCc1ccc(Nc2ccc(CCCCCCCC)cc2)cc1`, for which the result was inactive.

In the case of `O=C(c1ccc(O)cc1)c1ccc(O)cc1O`, the outcome was inactive.

Take `CCOc1nc(F)cc2nc(S(=O)(=O)Nc3c(Cl)cccc3C(=O)OC)nn12`: the outcome was inactive.

Consider `C=CC=CC=CCCCCC`, for which the result was inactive.

`c1ccc(-c2ccccn2)nc1`: the outcome was inactive.

On to `C=CCOCC(O)CCl` (centres undefined), for which the outcome was inactive.

In the case of `c1ccc2c(c1)ccc1cc3c(ccc4ccccc43)cc12`, the AC50 was 3.59 µM (active) and the result was inactive.

On to `O=C(Nc1ccccc1SSc1ccccc1NC(=O)c1ccccc1)c1ccccc1`, for which the outcome was inactive.

Read-out in another test: Transforming growth factor beta 1 (TGFb1), TGFB1 (gene 7040)
Kind of test: BSK_KF3CT_TGFb1: BioMAP Diversity Plus: KF3CT Assay for Transforming growth factor beta 1 (TGFb1) Biomarker Activity (AID 2283072). As to conditions: primary human keratinocytes with fibroblasts; actives raise or lower the signal. In outline: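 Signal changes in either direction, relative to DMSO, define activity here. TGF-b1 is read by ELISA from a human keratinocyte-fibroblast co-culture 24 h post-dose.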
For `O=c1c2ccccc2oc2ccccc12`, the outcome was inactive.

`COCc1c(C(C)C)nc(C(C)C)c(/C=C/[C@@H](O)C[C@@H](O)CC(=O)O)c1-c1ccc(F)cc1`: the result was inactive.

As for `O=Nc1ccc(O)cc1`, the result was inactive.

Take `N#[N+]c1ccc2c(S(=O)(=O)[O-])cccc2c1O`: the outcome was inactive.

In the case of `C#CC1(O)CC[C@H]2[C@@H]3CCC4=CCCC[C@@H]4[C@H]3CC[C@@]21C` (some centres undefined), the AC50 was 25.4 µM (active).

On to `O=C(Cl)c1cc(C(=O)Cl)cc(C(=O)Cl)c1`, for which the AC50 was 28.2 µM (active).

As for `CC(C)C(=O)C(C)C`, the result was inactive.

As for `C=CC(=O)OCC(Br)CBr` (centres undefined), the AC50 is 5.81 µM (active).

As to `c1ccc2c(c1)ccc1ncccc12`, the result was inactive.

Take `CCCCC(CC)COC(=O)c1ccccc1O` (centres undefined): the result was inactive.

For the compound `CCCCCCCCCCCCCCCC[N+](C)(C)CC`, the AC50 was 7.9 µM (active).

On to `COc1ccc2nc(N)sc2c1`, for which the result was inactive.

Regarding `CC(C)(c1cc(Br)c(OCCO)c(Br)c1)c1cc(Br)c(OCCO)c(Br)c1`, the AC50 is 6.03 µM (active).

For the compound `CCCCC/C=C\C/C=C\CCCCCCCC(=O)OC`, the AC50 is 16.4 µM (active).

For the compound `CC1OC1C1CCC2(C)OC2C1` (centres undefined), the result was inactive.

Take `S=C(NC1CCCCC1)NC1CCCCC1`: the outcome was inactive.

In the case of `C/C=C\C/C=C/CCCCCCCCOC(C)=O`, the AC50 is 10.8 µM (active).

With `CCO[Si](CCCN=C=O)(OCC)OCC`, the outcome was inactive.

As for `CCCCNc1ccc(NCCCC)c2c1C(=O)c1ccccc1C2=O`, the result was inactive.

`C=CCOc1c(Br)cc(Br)cc1Br`: the AC50 was 9.26 µM (active).

Consider `CCCCCCCCc1ccc(Nc2ccc(CCCCCCCC)cc2)cc1`, for which the outcome was inactive.

As for `CCOc1nc(F)cc2nc(S(=O)(=O)Nc3c(Cl)cccc3C(=O)OC)nn12`, the result was inactive.

On to `C=CC=CC=CCCCCC`, for which the outcome was inactive.

In the case of `c1ccc(-c2ccccn2)nc1`, the outcome was inactive.

Take `c1ccc2c(c1)ccc1cc3c(ccc4ccccc43)cc12`: the outcome was inactive.

As for `O=C(Nc1ccccc1SSc1ccccc1NC(=O)c1ccccc1)c1ccccc1`, the outcome was inactive.

Read-out in another test: C-C motif chemokine 2 (Homo sapiens) (UniProt P13500)
Kind of test: BSK_KF3CT_MCP1: BioMAP Diversity Plus: KF3CT Assay for Monocyte Chemoattractant Protein 1 (MCP1/CCL2) Biomarker Activity (AID 2283073). As to conditions: primary human keratinocytes with fibroblasts; actives raise or lower the signal. In outline:
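ELISA read-out of MCP-1, 24 h post-dose, in primary human skin keratinocytes co-cultured with fibroblasts. Parallel SRB staining monitors cytotoxicity; changes fitted both directions relative to DMSO.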
Take `O=c1c2ccccc2oc2ccccc12`: the outcome was inactive.

Regarding `COCc1c(C(C)C)nc(C(C)C)c(/C=C/[C@@H](O)C[C@@H](O)CC(=O)O)c1-c1ccc(F)cc1`, the AC50 is 0.071 µM (active).

Consider `O=Nc1ccc(O)cc1`, for which the result was inactive.

Take `N#[N+]c1ccc2c(S(=O)(=O)[O-])cccc2c1O`: the outcome was inactive.

In the case of `C#CC1(O)CC[C@H]2[C@@H]3CCC4=CCCC[C@@H]4[C@H]3CC[C@@]21C` (some centres undefined), the AC50 is 30.9 µM (active).

`O=C(Cl)c1cc(C(=O)Cl)cc(C(=O)Cl)c1`: the AC50 was 30.1 µM (active).

On to `CC(C)C(=O)C(C)C`, for which the outcome was inactive.

`C=CC(=O)OCC(Br)CBr` (centres undefined): the result was inactive.

As to `CCOC(=O)c1ccccc1C(=C1C=C(Br)C(=O)C(Br)=C1)c1cc(Br)c(O)c(Br)c1`, the AC50 was 3.39 µM (active) and 3.47 µM (active).

`c1ccc2c(c1)ccc1ncccc12`: the result was inactive.

In the case of `CCCCC(CC)COC(=O)c1ccccc1O` (centres undefined), the result was inactive.

For `CCCCCCCCCCCCCCCC[N+](C)(C)CC`, the AC50 was 6.3 µM (active).

With `COc1ccc2nc(N)sc2c1`, the result was inactive.

As for `CC(C)(c1cc(Br)c(OCCO)c(Br)c1)c1cc(Br)c(OCCO)c(Br)c1`, the AC50 was 16.2 µM (active).

For the compound `CCCCC/C=C\C/C=C\CCCCCCCC(=O)OC`, the AC50 was 28.7 µM (active).

Turning to `Nc1ccc(N)c(Cl)c1`, the result was inactive.

With `CC1OC1C1CCC2(C)OC2C1` (centres undefined), the result was inactive.

As for `C=C[Si](OC(C)=O)(OC(C)=O)OC(C)=O`, the outcome was inactive.

On to `S=C(NC1CCCCC1)NC1CCCCC1`, for which the result was inactive.

Take `C/C=C\C/C=C/CCCCCCCCOC(C)=O`: the AC50 is 20 µM (active).

Regarding `CCCCC(CC)COCC1CO1` (centres undefined), the outcome was inactive.

For `CCO[Si](CCCN=C=O)(OCC)OCC`, the outcome was inactive.

Consider `CO[Si](OC)(OC)c1ccccc1`, for which the outcome was inactive.

For `CCCCNc1ccc(NCCCC)c2c1C(=O)c1ccccc1C2=O`, the outcome was inactive.

On to `CCO[Si](C)(OCC)OCC`, for which the result was inactive.

For `O=C1CCCN1CCO`, the result was inactive.

Consider `CN1C(=O)N(C)C(O)C1O` (centres undefined), for which the outcome was inactive.

On to `C=CCOc1c(Br)cc(Br)cc1Br`, for which the AC50 is 12.2 µM (active).

For `CCCCCCCCc1ccc(Nc2ccc(CCCCCCCC)cc2)cc1`, the outcome was inactive.

As to `O=C(c1ccc(O)cc1)c1ccc(O)cc1O`, the result was inactive.

Turning to `CCOc1nc(F)cc2nc(S(=O)(=O)Nc3c(Cl)cccc3C(=O)OC)nn12`, the outcome was inactive.

Consider `C=CC=CC=CCCCCC`, for which the result was inactive.

For `c1ccc(-c2ccccn2)nc1`, the outcome was inactive.

Consider `C=CCOCC(O)CCl` (centres undefined), for which the outcome was inactive.

For the compound `c1ccc2c(c1)ccc1cc3c(ccc4ccccc43)cc12`, the outcome was inactive.

As for `O=C(Nc1ccccc1SSc1ccccc1NC(=O)c1ccccc1)c1ccccc1`, the outcome was inactive.
